# Measurements as given in PubChem BioAssay (NCATS).
# Results filed as inconclusive are left out. Calls of active or inactive are those of the source. Calls come from the whole dose curve; as a rule, active = well fitted inhibition curve with a large enough effect; inconclusive = small, poorly fitted or top-dose-only effect; inactive = no such curve, though single readings can be large or run the other way.
# Target: Retinaldehyde dehydrogenase 3 (Homo sapiens) (UniProt P47895)
# Experiment: qHTS for Inhibitors of the Aldehyde Dehydrogenase Family (ALDH1A3) Primary screen (AID 2061315);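 note: plate controls were DMSO vehicle for no effect and reference inhibitor for full effect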
# Settings: ALDH inhibition qHTS; series mostly up to 56 µM; activity change, negative = inhibition: at the top concentration
row,SMILES,"activity change, negative = inhibition"
1,N#CN1CCC(NS(=O)(=O)c2cccc(C(F)(F)F)c2)CC1,-2.92% (inactive)
2,C=C[C@H](/C=C\c1ccc(O)cc1)c1ccc(O)cc1,2.27% (inactive)
3,Cc1ccc(NS(=O)(=O)c2ccc(Cl)cc2)cc1C,8.57% (inactive)
4,Cc1cc(NS(=O)(=O)c2ccc(NC(=O)Cc3ccc(Cl)cc3Cl)cc2)no1,13.4% (inactive)
5,O=C(NC(NC(=S)Nc1ccc(F)c([N+](=O)[O-])c1)C(Cl)(Cl)Cl)C(c1ccccc1)c1ccccc1 (stereo not drawn),12.5% [at 16.9 µM] (inactive)
6,Cn1c2cc(B(O)O)sc2c2cnn(Cc3c(F)cccc3F)c(=O)c21,-11.7% (inactive)
7,COc1cccc(-n2cnc3cc(C(=O)N4CCCCC4)ccc32)c1,-1.64% (inactive)
8,c1coc(-c2ccc3ncnc(NCc4cccs4)c3c2)c1,-2.83% (inactive)
9,c1cncc(-c2ccc3ncnc(NCc4cccs4)c3c2)c1,-10.1% (inactive)
10,Cc1ccc(-c2cc(C(=O)NC3CCCCC3)c3ccccc3n2)cc1C,-5.45% (inactive)
11,CCNC(=O)c1ccc(-c2ccc3ncnc(NCC4CCCO4)c3c2)o1 (stereo not drawn),-25.1% (inactive)
12,O=S(=O)(NCC1CCC(NS(=O)(=O)c2c(F)cccc2F)CC1)c1ccc2c(c1)OCCO2 (stereo not drawn),-0.703% (inactive)
13,c1nc(NCCc2cnc[nH]2)c2cc(-c3ccoc3)ccc2n1,0.811% (inactive)
14,C[C@H](N)C(=O)Nc1ccc(Cl)cc1C(=O)c1ccc[nH]1,11.3% (inactive)
15,CCCn1c(C)nc2c(N(CCN(CC)CC)CCN(CC)CC)nc(C)nc21,9.71% (inactive)
16,c1cncc(CNc2ncnc3ccc(-c4ccc5c(c4)OCO5)cc23)c1,17.3% (inactive)
17,O=C(O)CNc1cccc(-c2nn3c(=O)cc(N4CCNCC4)nc3s2)c1,-0.491% (inactive)
18,O=C(Nc1ccc2ccccc2c1)Nc1nnc(-c2ccccc2F)s1,-7.69% (inactive)
